Test results as given in PubChem BioAssay (EPA / NIEHS).
Active and inactive are the calls of the source. How the source made its calls: active means hit-call score of the fitted dose curve at least 0.9, where 1 is the maximum; inactive means score below 0.9.

Assay: APR_HepG2_MitoticArrest_24hr: Apredica 24-hour HepG2 Assay for Mitotic Arrest (AID 2282910)
Settings: high-content imaging, actives raise or lower the signal
Method: APR_HepG2_24hr is a cell-based, multiplexed-readout assay that uses HepG2, a human liver cell line, with measurements taken at 24 hours after chemical dosing in a 384-well plate.APR_HepG2_MitoticArrest_24hr is one of 10 assay component(s) measured or calculated from the APR_HepG2_24hr assay. It is designed to make measurements of cell phenotype, a form of morphology reporter, as detected with fluorescence intensity signals by HCS Fluorescent Imaging technology.Data from the assay component APR_HepG2_MitoticArrest_24hr was analyzed into 1 assay endpoint. This assay endpoint, APR_HepG2_MitoticArrest_24hr, was analyzed with bidirectional fitting relative to DMSO as the negative control and baseline of activity. Using a type of morphology reporter, measures of protein for gain or loss-of-signal activity can be used to understand the signaling at the pathway-level as they relate to the gene . Furthermore, this assay endpoint can be referred to as a primary readout, because this assay has produced multiple assay endpoints where this one serves a signaling function. To generalize the intended target to other relatable targets, this assay endpoint is annotated to the cell cycle intended target family, where the subfamily is arrest.
Cells were treated with dimethyl sulfoxide (DMSO) as a solvent control at a final concentration of 0.5% v/v or with compounds in DMSO with a resulting final DMSO concentration of 0.5% v/v. Compound treatment was done at concentrations of 0.39, 0.78, 1.56, 3.12, 6.24, 12.5, 25, 50, 100, and 200 uM in duplicate on each plate. Cells were treated with compounds for 1, 24, or 72 hr. Carbonyl […] m-chloro-phenylhydrazone (CCCP) and taxol were used as positive controls for mitochondrial function and cytoskeletal stability, respectively; DMSO served as the negative control for this experiment. Cells were fixed by the direct addition of 50 uL formaldehyde in Hank's Balanced Salt Solution (HBSS) to a final concentration of 3.7%. After incubation in the fixation medium for 30 min at room temperature (293-298 K), cells were rinsed twice with HBSS and treated with cell permeabilization buffer (16 uL of 0.5% Triton X-100) for 10 min at room temperature (293-298 K) before labeling. For mitochondrial membrane potential and mitochondrial measurements, pre-fixed cells were incubated with 50 uL of MitoTracker Red CMXRos (Invitrogen) at a concentration of 250 nM for 30 min before fixation. In the remaining cases, post-fixed cells were labeled by incubation with a multiplexed mixture of primary antibodies in HBSS for 60 min at room temperature (293-298 K) to detect immunoreactivity of c-Jun (1:500), phospho-histone H3 (1:100), phospho-histone H2A.x (1:200), p53 (1:400), alpha-tubulin (1:200) and Hoechst 33342 (2 ug/mL). Cells were labeled for multiplexed imaging on two separate plates: a) Hoechst 33342, MitoTracker Red, phospho-histone H3, and alpha-tubulin, and b) Hoechst 33342, phospho-histone H2A.x, and c-Jun. A final rinse with HBSS (50 uL) was performed before analysis. The primary and secondary antibodies for the proteins were phospho-histone H3 (rabbit anti-phospho-histone H3 and FITC-donkey anti-rabbit IgG), phospho-histone H2A.x (mouse anti-phospho-histone H2A.x and FITC-donkey anti-mouse IgG), c-Jun (rabbit anti-phospho-c-Jun and Cy3-donkey anti-rabbit IgG), p53 (sheep anti-p53 and Cy5-donkey anti-sheep IgG), alpha-tubulin (mouse anti-alpha-tubulin and Cy5-donkey anti-mouse IgG). These antibodies are available as the CellCiphr HepG2 assay kit (Millipore).Digital images of each well were captured using a Cellomics ArrayScan VTI (Thermo Scientific Cellomics) (0.8 NA objective, 0.63x optical coupler, and XF-93 filter set) at 20x magnification. The images were acquired using the autofocus feature of the ArrayScan instrument, which entails the following steps. First, the camera focuses on channel 1 (Hoechst 33342), where nuclei are identified. Second, a Z offset of 1 um is used for capturing mitochondria (MitoTracker Red). […]

SMILES	AC50	outcome
O=C1C2CC=CCC2C(=O)N1SC(Cl)(Cl)Cl (stereo not given)	30.1 µM (active)	
O=P(O)(O)CCCl		inactive
CCSC(=O)N1CCCCCC1		inactive
Clc1nc(Cl)nc(Nc2ccccc2Cl)n1		inactive
CCC(C)n1c(=O)[nH]c(C)c(Br)c1=O (stereo not given)		inactive
CCOc1nc(F)cc2nc(S(=O)(=O)Nc3c(Cl)cccc3Cl)nn12		inactive
C=CCOC(=O)C(C)(C)OC(=O)c1cc(-n2c(=O)cc(C(F)(F)F)n(C)c2=O)ccc1Cl		inactive
COC(=O)NS(=O)(=O)c1ccc(N)cc1		inactive
CC1(C)C(C(=O)OC(C#N)c2cccc(Oc3ccccc3)c2)C1(C)C (stereo not given)		inactive
CCOP(=O)(OCC)Oc1nc(Cl)c(Cl)cc1Cl		inactive
CN=C=S		inactive
O=C(Nc1ccccc1-c1ccc(Cl)cc1)c1cccnc1Cl		inactive
CC(C)Nc1nc(Cl)nc(NC(C)C)n1		inactive
CCN(CC)c1nc(C)cc(OP(=S)(OC)OC)n1		inactive
O=C(O)c1c(Cl)ccc2cc(Cl)cnc12		inactive
CS(=O)(=O)c1ccc(C(=O)C2C(=O)CCCC2=O)c([N+](=O)[O-])c1		inactive
CCCCOCN(C(=O)CCl)c1c(CC)cccc1CC		inactive
COc1ccc(-c2ccccc2)cc1NNC(=O)OC(C)C		inactive
CNC(=O)N(C)c1nnc(C(C)(C)C)s1		inactive
CN/C(=N\[N+](=O)[O-])NCc1cnc(Cl)s1		inactive

SMILES	AC50	outcome
OC(c1ccc(Cl)cc1)(c1ccc(Cl)cc1)C(Cl)(Cl)Cl		inactive
CCCCC(O)(Cn1cncn1)c1ccc(Cl)cc1Cl (stereo not given)		inactive
CC(C)N1C(=O)c2ccccc2NS1(=O)=O		inactive
Cn1c(-c2ccccc2)cc(-c2ccccc2)[n+]1C		inactive
COc1cc(OC)nc(NC(=O)NS(=O)(=O)c2ncccc2OCC(F)(F)F)n1		inactive
COC(=O)c1c(C(F)F)nc(C(F)(F)F)c(C2=NCCS2)c1CC(C)C		inactive
CC(C)NC(=O)N1CC(=O)N(c2cc(Cl)cc(Cl)c2)C1=O		inactive
CCCN(CC)CC1COC2(CCC(C(C)(C)C)CC2)O1 (stereo not given)		inactive
CNC(=O)Oc1cccc2ccccc12		inactive
O=c1n(Cl)c(=O)n(Cl)c(=O)n1Cl		inactive
CO/N=C(/C1=NOCCO1)c1ccccc1Oc1ncnc(Oc2ccccc2Cl)c1F		inactive
CCOC(=O)C(C)OC(=O)c1cc(Oc2ccc(C(F)(F)F)cc2Cl)ccc1[N+](=O)[O-] (stereo not given)		inactive
Cc1cnc(C2=NC(C)(C(C)C)C(=O)N2)c(C(=O)O)c1 (stereo not given)		inactive
N#CN=C1SCCN1Cc1ccc(Cl)nc1		inactive
CCCCC(C#N)(Cn1cncn1)c1ccc(Cl)cc1 (stereo not given)		inactive
COCC(=O)N(c1c(C)cccc1C)C(C)C(=O)OC (stereo not given)		inactive
CS(=O)(=O)c1cc(C(F)(F)F)ccc1C(=O)c1cnoc1C1CC1		inactive
C=C(C)CN(CC)c1c([N+](=O)[O-])cc(C(F)(F)F)cc1[N+](=O)[O-]		inactive
Cc1nc(N(C)C)nc(OC(=O)N(C)C)c1C		inactive
COCc1cnc(C2=NC(C)(C(C)C)C(=O)N2)c(C(=O)O)c1 (stereo not given)		inactive
